# Data published in the supplement of paper PMC6555819.
# Experiments:
# Experiment in all cases: PBM binding z-score (relative to random genomic background probes); higher = stronger binding; sequences stand for … in GC…GCGATTGACAGCGTAGAATGAAGG
# [1] = system: PPARg:RXRa DBDmut IVT, anti-RXR (DBD mutation: RXRa K156A/R161A, NR concentration 270 nM, RXRa partner concentration 90 nM)
# In short: (§1)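 The probes on custom Agilent 4×180K protein-binding microarrays were double-stranded, with 34-nt variable regions bearing direct-repeat seeds, single-nucleotide variants, half-site ablations and random human genomic background sequences. Incubation lasted 1 h with ligand-free nuclear receptor dimers in PBS pH 7.4, 2% milk, 0.02% Triton X-100, 1 mM DTT, 0.2 mg/mL BSA and 0.4 mg/ml salmon testes DNA. Antibodies against each partner (one per run) detected bound dimers, and fluorescence scans were regression-normalized. Binding z-scores take the random background probes as reference.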
# [2] = system: PPARg:RXRa IVT, anti-PPARg (NR concentration 270 nM, RXRa partner concentration 90 nM)
# In short: as §1
# [3] = system: PPARg DBDmut:RXRa IVT, anti-PPARg (DBD mutation: PPARg1 K132A/R137A, NR concentration 270 nM, RXRa partner concentration 90 nM)
# In short: as §1
# [4] = system: PPARg DBDmut IVT, anti-PPARg (DBD mutation: PPARg1 K132A/R137A, NR concentration 270 nM)
# In short: as §1
# [5] = system: PPARg homodimer (NR concentration 180 nM)
# In short: as §1
# [6] = system: PXR:RXRa (NR concentration 270 nM, RXRa partner concentration 90 nM)
# In short: as §1
# [7] = system: PXR homodimer (NR concentration 270 nM)
# In short: as §1
# [8] = system: RARa:RXR (NR concentration 270 nM, RXRa partner concentration 90 nM)
# In short: as §1
# [9] = system: RARa homodimer (NR concentration 270 nM)
# In short: as §1
# [10] = system: RARb:RXRa (NR concentration 270 nM, RXRa partner concentration 90 nM)
# In short: as §1
Sequence,PBM binding z-score [1],PBM binding z-score [2],PBM binding z-score [3],PBM binding z-score [4],PBM binding z-score [5],PBM binding z-score [6],PBM binding z-score [7],PBM binding z-score [8],PBM binding z-score [9],PBM binding z-score [10]
AGAATGAGGTTATAGGTAGATCAGGGAAGAAAGT,2.86,2.76,1.2,1.03,1.63,1.52,1.49,1.93,1.46,1.72
GATACAGGGTCAAGGCCAGAGTGCGCGTATTGAT,2.75,4.1,0.884,0.0154,3.05,3.92,0.307,4.99,1.02,4.28
AGAACGAGGGCAATGTGTTGATAGCACGGGTGGC,3.49,2.88,0.318,-0.0765,0.0511,0.325,0.276,0.248,-0.364,2.05
TAGCCTAGCTCATGCGGGCCAGTATAGTGTCGGC,-0.92,-0.527,-0.361,-0.899,-1.61,-1.02,-0.998,-1.04,-0.996,-1.16
TCTATTAGTTGAAGGGCAACCCACGAGTCCGTTT,2.65,0.706,0.623,0.929,1.43,1.02,1.09,0.823,1.21,1.65
ACTAGCAGGCCATGTTTGGGTCACTCAAACAAAG,0.691,1.13,-0.241,-1.08,0.0761,0.404,-0.559,1.37,-0.914,1.72
TCATATAGGTAAAAGGTAAAAGTCGGTGTGGTAA,5.05,4.32,0.348,1.01,1.81,1.39,0.507,1.78,2.04,0.854
CGAACTAGGTCAGGACAGGACAGTGAAGGATGAT,7.58,7.47,1.64,0.603,0.819,1.25,-0.213,0.766,-0.133,3.44
TCTTGTGGATCAACAGGAGGTTAAGAAAGATCGA,1.35,0.812,0.186,1.07,0.476,0.621,-0.304,0.932,-0.244,0.59
ATCTCTAGGTAACCAAGTTTAGTGAATGCCGAAC,3.62,2.79,0.887,1.75,0.787,0.564,0.333,0.55,1.08,0.627
CGTCAAACTTCAAGGTAACGTAACAGAAAGCAGC,0.101,0.749,0.373,0.926,0.291,0.178,0.193,0.544,-0.134,0.507
CCTATTAGTTGACCATGAGGGCAACCGAAGCTCG,0.64,0.77,0.542,0.384,1.98,1.48,1.48,1.37,1.39,1.52
